# Laboratory results as given in the supplement of paper PMC9262897, “Low-cost anti-mycobacterial drug discovery using engineered E. coli” (Nature Communications, 2022).
# Counter-ions that a name gives are not always drawn. ± gives the standard deviation of the averaged measurements.
# What was measured:
# Assay in all cases: growth (OD600 after 10 h); higher = more growth (less inhibition)
# [1] = tested on: E. coli TESEC Alr+ wild-type control; conditions: compound 0.1 mM; raw OD600 reference: median of DMSO wells 0.241, cell-free background 0.041
# Procedure: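 TESEC Mtb Alr E. coli, or the Alr+ wild-type control, in 384-well plates with Prestwick library compounds at 0.1 mM and 1% DMSO, across arabinose induction levels of 1E3 to 1E7 nM. Growth is read as OD600 after 10 h at 37 °C in triplicate biological replicates.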
# [2] = tested on: E. coli TESEC Mtb Asd; conditions: compound 0.1 mM
# Procedure: (§1)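 TESEC E. coli strains in which the native enzyme is deleted and replaced by arabinose-inducible Mtb Asd, DapB, CysH or TrpD, each grown in its selective medium. Strains were screened against the Prestwick library at 0.1 mM and 1% DMSO in 384-well format at low and high arabinose induction. Growth is read as OD600 after 10 h in triplicate.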
# [3] = tested on: E. coli TESEC Mtb DapB; conditions: compound 0.1 mM
# Procedure: as §1
# [4] = tested on: E. coli TESEC Mtb Alr; conditions: compound 0.1 mM
# Procedure: (§2)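 TESEC Mtb Alr E. coli (ΔaraC ΔtolC ΔentC Δalr ΔdadX, arabinose-inducible Mtb Alr) or the Alr+ wild-type control strain, grown in defined M9-fructose medium without D-alanine in 96-well plates with Prestwick library compounds at 0.1 mM and 1% DMSO. Low Alr induction is 0.1 µM arabinose and high induction is 10 mM arabinose.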
# [5] = tested on: E. coli TESEC Alr+ wild-type control; conditions: compound 0.1 mM; raw OD600 reference: median of DMSO wells 0.49, cell-free background 0.052
# Procedure: as §2
# [6] = arabinose induction (level): High, raw OD600 reference: median of DMSO wells 0.331, cell-free background 0.041
# [7] = arabinose induction (level): Low, raw OD600 reference: median of DMSO wells 0.417, cell-free background 0.041
# [8] = arabinose induction (level): High, raw OD600 reference: median of DMSO wells […], cell-free background 0.041
# [9] = arabinose induction (level): Low, raw OD600 reference: median of DMSO wells 0.227, cell-free background 0.041
# [10] = arabinose 100 nM, raw OD600 reference: median of DMSO wells 0.413, cell-free background 0.052
# [11] = arabinose 10000000 nM, raw OD600 reference: median of DMSO wells […], cell-free background 0.052
SMILES,growth [1],"growth [2, 6]","growth [2, 7]","growth [3, 8]","growth [3, 9]","growth [4, 10]","growth [4, 11]",growth [5]
CCCCC(=O)N(Cc1ccc(-c2ccccc2-c2nnn[nH]2)cc1)[C@H](C(=O)O)C(C)C [Valsartan],0.249 ± 0.013,0.291 ± 0.042,0.396 ± 0.047,0.211 ± 0.011,0.257 ± 0.03,0.422 ± 0.016,0.339 ± 0.012,–
CCN(CC)CC#CCOC(=O)C(O)(c1ccccc1)C1CCCCC1 (centres undefined) [Oxybutynin chloride],0.148 ± 0.0035,0.137 ± 0.017,0.191 ± 0.033,0.159 ± 0.0078,0.172 ± 0.034,0.398 ± 0.031,0.145 ± 0.025,–
CCSc1ccc2c(c1)N(CCCN1CCN(C)CC1)c1ccccc1S2 [Thiethylperazine dimalate],0.0403 ± 0.00055,0.0483 ± 0.0004,0.0464 ± 0.0011,–,–,0.0513 ± 0.00084,0.0544 ± 0.0021,0.0499 ± 0.0032
Clc1ccccc1CN1CCc2sccc2C1 [Ticlopidine hydrochloride],0.0758 ± 0.011,0.236 ± 0.03,0.323 ± 0.07,–,–,0.345 ± 0.085,0.06587 ± 0.00038,0.429 ± 0.015
CCN(CC)C(=S)SSC(=S)N(CC)CC [Disulfiram],0.278 ± 0.0078,0.192 ± 0.028,0.33 ± 0.034,–,–,0.23 ± 0.093,0.146 ± 0.008,0.443 ± 0.066
CCN1CCN(C(=O)N[C@@H](C(=O)N[C@@H]2C(=O)N3C(C(=O)O)=C(CSc4nnnn4C)CS[C@H]23)c2ccc(O)cc2)C(=O)C1=O [Cefoperazone dihydrate],0.2999 ± 0.0024,0.413 ± 0.016,0.417 ± 0.087,0.201 ± 0.0085,0.239 ± 0.042,0.221 ± 0.078,0.341 ± 0.025,–
CCOc1cc(CC(=O)N[C@@H](CC(C)C)c2ccccc2N2CCCCC2)ccc1C(=O)O [Repaglinide],0.185 ± 0.0042,0.282 ± 0.03,0.247 ± 0.032,–,–,0.4 ± 0.0047,0.306 ± 0.014,0.482 ± 0.005
CCN1CCCC(OC(=O)C(c2ccccc2)c2ccccc2)C1 (centres undefined) [Piperidolate hydrochloride],0.18 ± 0.0021,0.176 ± 0.025,0.428 ± 0.14,0.178 ± 0.018,0.182 ± 0.0083,0.4174 ± 0.0019,0.329 ± 0.011,–
CO[C@H]1/C=C/O[C@@]2(C)Oc3c(C)c(O)c4c(O)c(c5c(nc6cc(C)ccn65)c4c3C2=O)NC(=O)/C(C)=C\C=C\[C@H](C)[C@H](O)[C@@H](C)[C@@H](O)[C@@H](C)[C@H](OC(C)=O)[C@@H]1C [Rifaximin],0.044 ± 0.0038,0.0569 ± 0.001,0.054 ± 0.0016,0.103 ± 0.089,0.0515 ± 0.0028,0.05527 ± 0.00047,0.0526 ± 0.00044,–
CC(=O)[C@@]12O[C@](C)(c3ccccc3)O[C@@H]1C[C@H]1[C@@H]3CCC4=CC(=O)CC[C@]4(C)[C@H]3CC[C@@]12C [Algestone acetophenide],0.232 ± 0.0045,0.231 ± 0.0044,0.278 ± 0.038,0.15 ± 0.015,0.171 ± 0.0092,0.413 ± 0.011,0.117 ± 0.013,–
c1ccc2c(CC3=NCCN3)cccc2c1 [Naphazoline hydrochloride],0.231 ± 0.0088,0.238 ± 0.042,0.333 ± 0.048,–,–,0.41 ± 0.0069,0.323 ± 0.018,0.549 ± 0.075
O=c1[nH]c(=O)n([C@H]2C[C@H](O)[C@@H](CO)O2)cc1I [Idoxuridine],0.2463 ± 0.002,0.257 ± 0.057,0.276 ± 0.032,0.185 ± 0.0093,0.202 ± 0.03,0.369 ± 0.032,0.376 ± 0.021,–
CN1CCN(C2=Nc3ccccc3Oc3ccc(Cl)cc32)CC1 [Loxapine succinate],0.166 ± 0.0027,0.201 ± 0.029,0.214 ± 0.021,–,–,0.381 ± 0.017,0.224 ± 0.014,0.399 ± 0.0093
CCCOc1ccc2[nH]c(NC(=O)OC)nc2c1 [Oxibendazol],0.264 ± 0.025,0.353 ± 0.1,0.425 ± 0.048,0.191 ± 0.013,0.219 ± 0.027,0.409 ± 0.0096,0.345 ± 0.039,–
CC(=O)[C@H]1CC[C@H]2[C@@H]3C=CC4=CC(=O)CC[C@@]4(C)[C@@H]3CC[C@]12C [Dydrogesterone],0.103 ± 0.005,0.225 ± 0.038,0.402 ± 0.068,0.176 ± 0.0054,0.189 ± 0.0083,0.371 ± 0.021,0.101 ± 0.022,–
CCN(CC)CCNC(=O)c1cc(Cl)c(N)cc1OC [Metoclopramide monohydrochloride],0.2268 ± 0.0011,0.252 ± 0.015,0.485 ± 0.011,0.193 ± 0.01,0.221 ± 0.018,0.409 ± 0.0098,0.358 ± 0.0081,–
O=C(Cn1ccnc1[N+](=O)[O-])NCCO [Etanidazole],0.2444 ± 0.00084,0.318 ± 0.027,0.423 ± 0.0082,–,–,0.406 ± 0.012,0.358 ± 0.016,0.471 ± 0.019
CC(C)(C)NCC(O)COc1cccc2c1CCC(=O)N2 (centres undefined) [Carteolol hydrochloride],0.236 ± 0.0081,0.222 ± 0.024,0.349 ± 0.1,0.187 ± 0.0085,0.217 ± 0.022,0.405 ± 0.009,0.334 ± 0.0046,–
Cc1cc(C2CCCCC2)n(O)c(=O)c1 [Ciclopirox ethanolamine],0.04347 ± 0.00021,0.0544 ± 0.0014,0.0525 ± 0.0041,–,–,0.0481 ± 0.00095,0.0634 ± 0.0046,–
